Consider 16 compounds from PubChem BioAssay (NCATS).

Inconclusive results are not listed. Activity calls are given as the source filed them. The call rests on the fitted dose curve; in most records, active means well fitted inhibition curve with a large enough effect; inconclusive means small, poorly fitted or top-dose-only effect, or effect the other way; inactive means flat fitted curve, though single readings scatter.
On the % scale 0 is the no-effect control and ±100 the full control effect.

The target in this test is ATP-dependent 6-phosphofructokinase (Trypanosoma brucei brucei) (UniProt O15648). Kind of test: qHTS Assay to Find Inhibitors of T. brucei phosphofructokinase: hit validation (AID 492961).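 Further: luminescence reports ADP formed as PFK phosphorylates fructose-6-phosphate with ATP.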 The conditions noted are these: T. brucei PFK, ADP-Glo luminescence; series mostly up to 51.4 µM; activity change, negative = inhibition: at the top concentration. A digest of the protocol: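 Inhibition of parasite PFK is measured as reduced ADP formation, quantified via luciferase after ATP depletion. Assay used 0.1 mM ATP, 0.5 mM F6P, 1.25 nM enzyme, 45 min incubation.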
ATP-dependent 6-phosphofructokinase (Trypanosoma brucei brucei), sequence (O15648 whole entry, looked up): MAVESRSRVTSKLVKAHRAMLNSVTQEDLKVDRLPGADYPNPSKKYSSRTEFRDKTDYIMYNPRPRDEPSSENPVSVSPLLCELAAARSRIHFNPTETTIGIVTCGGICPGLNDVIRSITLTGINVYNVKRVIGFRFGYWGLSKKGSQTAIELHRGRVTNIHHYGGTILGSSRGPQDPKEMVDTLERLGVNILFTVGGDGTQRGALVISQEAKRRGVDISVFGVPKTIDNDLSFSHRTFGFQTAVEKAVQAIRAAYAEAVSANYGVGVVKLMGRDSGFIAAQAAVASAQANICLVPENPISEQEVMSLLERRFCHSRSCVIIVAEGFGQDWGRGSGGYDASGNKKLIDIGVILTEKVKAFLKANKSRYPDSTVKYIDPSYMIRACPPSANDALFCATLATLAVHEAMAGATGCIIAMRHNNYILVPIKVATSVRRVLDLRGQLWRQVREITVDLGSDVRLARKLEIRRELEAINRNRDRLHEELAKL
On the technique in general: Quantitative high-throughput screening tests each substance at several concentrations.
As to `CC(C)(COP(=O)(O)OP(=O)(O)OC[C@H]1O[C@@H](n2cnc3c(N)ncnc32)[C@H](O)[C@@H]1OP(=O)(O)O)C(O)C(=O)NCCC(=O)NCCS` (stereo partly specified), the “activity change, negative = inhibition” value is -13.3% (inactive).

As for `COc1ccc2nc(NC(=O)Nc3ccccc3)sc2c1`, the “activity change, negative = inhibition” value was -7.32% (inactive).

As for `CN1C(=O)OC(C)(C)C1=O`, the “activity change, negative = inhibition” value is 4.53% [at 24.3 µM] (inactive).

As to `O=C(O)[C@H]1C(=CCO)O[C@H]2CC(=O)N12`, the “activity change, negative = inhibition” value is -8.74% (inactive).

`C=CC(=O)O`: the “activity change, negative = inhibition” value was -0.601% (inactive).

As for `CSc1nc2cc(Oc3cccc(Cl)c3Cl)c(Cl)cc2[nH]1`, the “activity change, negative = inhibition” value was -2.92% (inactive).

For the compound `c1ccc2ccccc2c1`, the “activity change, negative = inhibition” value is -3.43% (inactive).

Regarding `NC(=O)[C@@H]1CCCN1C(=O)[C@H](Cc1cnc[nH]1)NC(=O)[C@@H]1CCC(=O)N1`, the “activity change, negative = inhibition” value was -4.27% (inactive).

With `O=C(CCCN1CCC(C(=O)c2ccc(F)cc2)CC1)c1ccc(F)cc1`, the “activity change, negative = inhibition” value was 2.16% (inactive).

Consider `CCCCCCOC(=O)c1cccnc1`, for which the “activity change, negative = inhibition” value is -4.01% (inactive).

With `CC1CCCCN1CCCOC(=O)c1ccccc1` (stereo unspecified), the “activity change, negative = inhibition” value was -7.94% (inactive).

As to `O=P(O)(O)O`, the “activity change, negative = inhibition” value was 2.68% (inactive).

As for `O=C(O)CCC/C=C\C[C@@H]1[C@@H](/C=C/[C@@H](O)COc2cccc(C(F)(F)F)c2)[C@H](O)C[C@@H]1O`, the “activity change, negative = inhibition” value was -0.102% (inactive).

As to `O=C(O)Cc1cc(I)c(Oc2ccc(O)c(I)c2)c(I)c1`, the “activity change, negative = inhibition” value was -8.05% [at 24.3 µM] (inactive).

With `C[C@]12CC[C@@H]3c4ccc(OC(=O)c5ccccc5)cc4CC[C@H]3[C@@H]1CC[C@@H]2O`, the “activity change, negative = inhibition” value was -3.9% (inactive).

As for `CC(O)CN(C)C` (stereo unspecified), the “activity change, negative = inhibition” value is 11.7% (inactive).
